Compounds with a hit are over-represented: about 3.5% of the library has one in this group of screens.
MITF primary: human MITF inhibition, primary screen; AlphaScreen MITF homodimerization, bead proximity signal; O75030; inhibition, % at 2.6 µM; 0.91% of 650,000 active; in the data active = inhibition above about 50%;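 note: 0% = vehicle wells with protein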
TEAD-YAP inh: TEAD-YAP interaction inhibition | HEK-TIYL cells, TEAD-Gal4/YAP UAS-luciferase luminescence | inhibition, % at 9.12 µM | 1.4% of 640,000 active; in the data active = inhibition above about 32%;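 note: 0% = median of test compound wells and 100% = reference inhibitor wells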
GPR151 activ: activators of human GPR151; Q8TDV0; PathHunter beta-arrestin GPR151 cells, luminescence; activation, % at 11.2 µM; 1% of 650,000 active; in the data active = activation above about 4.9%;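 note: 0% = median of compound wells and 100% = cells with positive control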
Target sequence (Q8TDV0 whole entry, looked up): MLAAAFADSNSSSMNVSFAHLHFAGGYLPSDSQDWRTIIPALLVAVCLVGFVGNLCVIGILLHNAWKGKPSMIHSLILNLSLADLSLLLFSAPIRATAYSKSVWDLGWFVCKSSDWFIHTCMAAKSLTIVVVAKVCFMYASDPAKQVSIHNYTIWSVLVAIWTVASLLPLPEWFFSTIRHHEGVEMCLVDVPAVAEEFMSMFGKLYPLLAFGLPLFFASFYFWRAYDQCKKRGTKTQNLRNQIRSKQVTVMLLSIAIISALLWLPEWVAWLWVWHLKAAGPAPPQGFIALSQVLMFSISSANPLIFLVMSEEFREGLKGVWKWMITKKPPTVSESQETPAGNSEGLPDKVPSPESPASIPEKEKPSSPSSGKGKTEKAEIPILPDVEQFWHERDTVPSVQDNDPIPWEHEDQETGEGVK
FBW7 activator: activators of human E3 ligase FBW7 | Q969H0 | AID 1259310 | normalized activity (activation), % at 26.1 µM | AlphaScreen FBW7–phospho-cyclin E peptide binding, activator screen | 0.13% of 650,000 active; in the data active = normalized activity above about 1.9%;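 note: purified mutant Fbw7 with reduced substrate affinity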
GPR151 confirm: confirmation of human GPR151 activators | shares compounds with GPR151 activ | GPR151 PathHunter beta-arrestin cells, luminescence, 90 min; % of EA-reagent control over plate median | activation, % at 11.2 µM | 6,700 tested, under 10 active | AID 1508609;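 active = mean percent activation across replicates above the confirmation screen cutoff of 4.91%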
GPR119 counter: activates human GPR119 in a GPR151 counter-screen. AID 1508611. GPR119 PathHunter beta-arrestin cells, luminescence, 90 min; 0 = compound-well median, 100 = enzyme-acceptor control. 0.3% of 6,700 active. shares compounds with GPR151 activ. activation, % at 11.2 µM;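 active = mean percent activation in the counterscreen above 29.09%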;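 note: counterscreen on off-target GPR119 to flag nonselective hits from the GPR151 activator screen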
* = called active by the depositor; x = not tested or not shown; ! = not confirmed by another sample.

SMILES	MITF primary	TEAD-YAP inh	GPR151 activ	FBW7 activator	GPR151 confirm	GPR119 counter
COc1ccc(N2CCN(C(=O)CN3CCC(O)(c4nccn4C)CC3)CC2)cc1	13.7	9.3	-1.4	0.3	x	x
CCNC(=O)C1=C2c3ccccc3CC(C)(C)N2C(=O)C1=O	-3.2	0.4	6.1*	-0.1	0.1	9.6
Cc1ncc(CN2CCCC(C(=O)Nc3ccc(-c4nc5ccccc5[nH]4)cc3)C2)[nH]1 (stereo not drawn)	-3.0	-11.5	-0.4	0.1	x	x
CC(=O)N1CCN(c2ccc(NC(=O)c3cccc4ccccc34)cc2)CC1	6.2	26.3	0.0	0.3	x	x
Cc1ccc(-c2noc(CN(C(=O)CCN3C(=O)c4ccccc4C3=O)C(C)C)n2)cc1	13.0	5.0	5.1*	0.1	-1.0	-9.0
CC(C)(C)NC(=O)Cn1cc(S(=O)(=O)Cc2ccc(F)cc2)c2ccccc21	11.9	4.9	5.3*	0.0	1.2	3.9
COC(=O)c1cccc(NC(=O)/C(=C\c2ccc(OC)cc2)NC(=O)c2ccccc2OC)c1	9.6	-6.1	0.3	-0.1	x	x
CS(=O)(=O)N1CCN(C2CCCC2)CC1	21.4	2.9	0.7	-0.1	x	x
O=C(CNC(=O)c1cccc(F)c1)N/N=C/c1cc(I)ccc1O	7.9	12.4	5.0*	-0.3	-0.4	2.6
Cc1cc(C)nc(N2CCC(C(=O)Nc3ccc(C)c(C)c3)CC2)n1	14.6	-3.9	0.6	-0.1	x	x
O=C1OC(c2ccc(-c3ccccc3)cc2)=N/C1=C\c1cccnc1	1.8	4.3	14.3*	0.1	-0.7	-5.0
Cc1cccc(-c2nnc3sc(NC(=O)c4ccc(F)cc4)nn23)c1	6.6	5.0	0.3	0.6	x	x
Cc1ccnc(NC(=O)NC2CC(=O)N(c3ccccc3)C2)c1 (stereo not drawn)	-1.3	-3.2	6.1*	0.1	0.9	-8.2
Cc1ccc(NS(=O)(=O)c2c(C)ccc3nsnc23)cc1	12.5	6.4	5.2*	0.7	-1.2	-0.9
Cc1[nH]c2ccccc2c1C(=O)COC(=O)c1cccs1	5.1	-2.0	-0.8	-0.1	x	x
O=c1oc2ccccc2n1S(=O)(=O)c1ccc([N+](=O)[O-])cc1	-9.2	-1.4	1.1	-0.2	x	x
O=C(CN(Cc1ccccc1F)S(=O)(=O)c1ccc(Cl)cc1)NCCCO	5.0	11.2	6.0*	-0.1	0.9	7.8
COc1ccc(CNC(=O)COc2ncnc3c(Cl)cc(Cl)cc23)cc1	9.6	6.8	6.9*	0.0	0.4	10.2
CCc1ccc(C(=O)Nc2ccc(Br)cc2)cc1	7.7	-66.6	0.5	0.0	x	x
O=C(Cc1ccc(F)cc1)Nc1cccc2ccc(-n3ccnc3)nc12	-6.9	9.3	3.3	-0.2	x	x
COc1ccccc1-n1nc(C(=O)Nc2ccc(Cl)cn2)c2ccccc2c1=O	12.5	4.6	7.6*	0.4	0.3	3.7
Cc1ccc(S(=O)(=O)NCC(=O)N(CC(=O)NC(C)(C)C)Cc2ccco2)cc1	-2.9	2.9	-0.8	-0.1	x	x
CCOc1cccc(N2C(=O)CC(N3CCN(c4ccccn4)CC3)C2=O)c1 (stereo not drawn)	-10.6	5.2	0.1	-0.2	x	x
O=c1c2[nH]c3ccccc3c2ncn1/N=C/c1ccccc1	-5.3	2.8	-0.5	0.2	x	x
CC1=CC(=O)OC1Cc1cc[n+](C)cc1 (stereo not drawn)	8.2	2.0	0.3	0.1	x	x
SMILES	MITF primary	TEAD-YAP inh	GPR151 activ	FBW7 activator	GPR151 confirm	GPR119 counter
CC1Oc2ccccc2C=C1C1/C(=C(\O)c2ccccc2)C(=O)C(=O)N1CCCN(C)C (stereo not drawn)	-3.0	4.0	12.3*	-0.1	1.1	-2.9
O=C(Nc1ccc2c(c1)CN(C1CSCCSC1)CC2)c1ccncc1	-11.2	-27.3	5.3*	0.1	0.3	7.0
CCN(c1ccccc1)S(=O)(=O)c1ccc2c(c1)oc(=O)n2C	-10.1	7.2	0.2	-0.1	x	x
CCOc1ccc(S(=O)(=O)NCC(c2ccco2)S(=O)(=O)c2ccc(C)cc2)cc1 (stereo not drawn)	11.2	0.0	8.4*	0.3	-1.3	-11.3
COC(=O)CSc1cc([N+](=O)[O-])ccc1C#N	25.4	9.7	-2.3	-0.1	x	x
CC(=O)Nc1ccc(NC(=O)C2CC=CCC2C(=O)O)cc1 (stereo not drawn)	-4.8	1.0	-1.0	-0.1	x	x

Screens from PubChem BioAssay.
